The values below come from PubChem BioAssay (NCI).

Common to all, as to assay: NCI-60 one-dose screen, 48 h (100 = growth as untreated, 0 = no growth, -100 = all killed)
Common to all, as to conditions: 10 µM unless noted

Experiment [1] concerns SR leukemia.
For experiment [2], the system named is RPMI-8226 leukemia.
Experiment [3] deals with OVCAR-5 ovarian.
The test system of experiment [4] is OVCAR-4 ovarian.
Experiment [5] deals with SK-OV-3 ovarian.
Experiment [6] relates to OVCAR-3 ovarian.
Experiment [7] relates to HS 578T breast.
Experiment [8] has as its system NCI/ADR-RES ovarian.
Experiment [9] deals with IGROV1 ovarian.
In experiment [10] the test system is OVCAR-8 ovarian.

The panel holds about 83,000 compounds, 20% with a hit somewhere; the sample as a whole holds those more often.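 How to read the values: 0–100, growth inhibition (40 = 60% inhibited); 0, no net growth; -100 to 0, cell death (-40 = 40% of starting cells died; -100 = all dead).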 Unmarked numbers belong to inactive results. Calls of active or inactive are those of the source. How the source made its calls: active means growth percent below 10; inactive means the rest.

In the case of `COc1cc(/C=C/C(=O)c2cccc(-n3cc(-c4cc(OC)c(OC)c(OC)c4)[nH]c3=O)c2)cc(OC)c1OC`, the growth was -12.7% (active) in [1]; -46.4% (active) in experiment [2]; 28.4% in experiment [3]; 23.2% in [4]; 49.6% in experiment [5]; -39% (active) in [6]. For the same compound, the growth is 62.4% in experiment [7] and 10.5% in experiment [8].

Take `Brc1cccc(-c2cc(-c3ccc4nccnc4c3)[nH]n2)c1`: the growth was 33.8% [25 µM] in experiment [1]; 20.3% [25 µM] in experiment [2]; 38.2% [25 µM] in [3]; 48.3% [25 µM] in experiment [4]; 33.2% [25 µM] in experiment [5]; 27.8% [25 µM] in experiment [9]. Further, the growth was 4.18% [25 µM] (active) in [6], 13.7% [25 µM] in experiment [7] and 2.03% [25 µM] (active) in experiment [8].

For the compound `CN1CCN(CCCOc2ccc3nc(Nc4ccc(Cl)c(C(F)(F)F)c4)ccc3c2)CC1`, the growth was 2.08% (active) in [1]; 18.1% in [2]; 72.1% in experiment [3]; 66.6% in experiment [4]; 91.4% in experiment [5]; 46.2% in experiment [9]. Moreover, the growth is 59.3% in experiment [6], 46% in experiment [7] and 62.8% in [8].

For the compound `CCOc1cc2c(Cl)ncnc2c(OCC)c1OCC`, the growth in [1] was 4.52% (active); in [10], 99.6%; in experiment [3], 96.7%; in [4], 94.9%; in experiment [5] it was 108%; in experiment [9], -65.2% (active). The figures for the growth in experiment [6] and in experiment [7] were 3.36% (active) and 94.7%, respectively.

On to `COc1cc(C(=O)/C=C/c2ccc3nc(-c4cc(F)cc(F)c4)sc3c2)cc(OC)c1OC`, for which the growth is 103% in [1]; 104% in experiment [10]; 97.1% in experiment [3]; 107% in experiment [4]; 94.5% in experiment [5]; 96.6% in [9]. The figures for the growth in experiment [6], in experiment [7] and in experiment [8] were 112%, 93.1% and 98.7%, respectively.

`COC(=O)c1cc2cc(-c3ccc(OC)cc3)cnc2[nH]1`: the growth was 10.7% in experiment [1]; -5.41% (active) in experiment [2]; 44.9% in experiment [3]; 30.2% in experiment [4]; 1.35% (active) in experiment [5]; -55.7% (active) in [6]. The growth in experiment [7] was 33.8%; in [8], -35.6% (active).

As to `Cc1[nH]c2ccc(F)cc2c1CCNC(=O)C1CCN(C(=O)c2ccccc2)CC1`, the growth in [1] was 97.3% [25 µM]; in experiment [2], 10% [25 µM]; in [3], 95.1% [25 µM]; in experiment [4] it was 78.6% [25 µM]; in [9], 82.5% [25 µM]; in experiment [6] it was 98.2% [25 µM]. The growth in experiment [7] is 87.7% [25 µM]; in experiment [8] it was 95.5% [25 µM].

Regarding `COc1ccc2c(c1)[nH]c(=O)c1c3cc(C)c(C)cc3cn21`, the growth in experiment [1] is 31.9%; in [2], -32.2% (active); in experiment [3], 28.8%; in experiment [4], 42.4%; in [5], 43.3%; in experiment [9], -21.7% (active). Further, the growth in [8] was 8.27% (active).

For the compound `CCN(CC)CCCC(C)Nc1c2ccc(Cl)cc2nc2cc(OC)c(OC)cc12` (stereo not given), the growth in experiment [1] was -14.2% (active); in experiment [2], -33% (active); in [3], 50.9%; in experiment [4], -30.7% (active); in [5], 40.5%; in [9], 24.3%. In addition, the growth in experiment [6] is 34.4%; in [7] it was 44.2%; in [8] it was 28.8%.

As for `Cc1nc2ncccc2nc1Nc1ccc(S(=O)(=O)Nc2cncs2)cc1`, the growth is 102% in experiment [1]; 88.4% in [2]; 96.4% in experiment [3]; 98.6% in experiment [4]; 86.2% in experiment [5]; 51% in experiment [9]. The growth in experiment [7] is 92.8%; in experiment [8], 98%.

As for `O=C(NS(=O)(=O)c1ccc2ccccc2c1)n1cc(-c2ccncc2)c(-c2ccc(Cl)c(O)c2)n1`, the growth was 61.8% in experiment [1]; 60.2% in experiment [2]; 89.8% in experiment [3]; 81.8% in experiment [5]; 60.2% in [9]; 133% in experiment [6]. Further, the growth in [7] was 72.4%; in experiment [8] it was 87.6%.

With `Cn1cnc2c(N3CCN(C(=O)OCc4ccc5c(Cl)cc(Cl)c(O)c5n4)CC3)nc(Cl)nc21`, the growth in [1] was 74.1%; in experiment [10] it was 51.3%; in [3] it was 90.5%; in experiment [4], 32.7%; in experiment [5], 97.6%; in experiment [9] it was 66%. Also, the growth in experiment [6] was 66.8%; in experiment [7] it was 75.7%; in experiment [8], 35.3%.

For `C=C1CCC2C(C)(CO)C(O)CCC2(C)C1C/C=C1/C(=O)OCC1Oc1ccccc1C` (stereo not given), the growth in experiment [1] was 50.7%; in experiment [10] it was 72.5%; in experiment [3] it was 91.8%; in [4] it was 74.8%; in [5], 122%; in [9], 73.7%. The growth in experiment [6] was 34.3%; in experiment [7], 105%.

As for `CCN(CC)CCC(CNc1c2ccc(Cl)cc2nc2ccc(OC)cc12)c1ccccc1` (stereo not given), the growth in [1] was -6.4% (active); in experiment [2], -23.6% (active); in [3], -9.48% (active); in experiment [5], 35.3%; in [9], -10.5% (active); in [6], -30.5% (active). For the same compound, the growth in experiment [7] was -27.6% (active); in experiment [8], -1.8% (active).

On to `COc1ccc(S(=O)(=O)NCCCNc2nccc(-n3ccc4cccnc43)n2)cc1`, for which the growth in experiment [1] was 90.7%; in experiment [10], 92.7%; in experiment [3] it was 100%; in [4], 81.5%; in [5], 119%; in experiment [9], 103%. Besides, the growth in experiment [6] was 98.8%; in [7], 92.3%; in experiment [8], 91.1%.
